From PubChem BioAssay
Shown are actives, neighbours in structure and some others; about 8% of the full set was active somewhere.
KB-V1 MDR tox = qHTS assay for MDR1-selective chemotherapeutics: Primary screen using the drug-selected MDR subline cells KB-V1. hit rate 3.4% among 400,000. KB-V1 MDR cells viability, CellTiter-Glo, 72 h. Potency, µM (highest dose often 46.1 µM), usual class: cytotoxic; also: % is scaled to controls: 0 for no effect and ±100 for the full control effect; nearly all actives have a fitted effect of over 60% in size
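Drug-selected KB-V1 cells, grown in DMEM lacking phenol red with 10% FBS, receive compound titrations; after three days at 37 degrees C, surviving cell ATP is quantified by CellTiter-Glo luminescence and responses normalized and curve-fitted.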
MCF10A rerep = A quantitative high throughput screen for small molecules that induce DNA re-replication in MCF 10a normal breast cells; MCF 10A DNA re-replication, Hoechst nuclear intensity, 48 h; Potency, µM (titrated, usually from 46.1 µM), without a hit: at the top dose activity, positive = re-replication, usual class: activators; hit rate 2.9% among 350,000; AID 624296, 2012; also: % of control where 0% means no effect; nearly all actives have a fitted effect of over 50% in size
HT1080 IDH1KD tx = qHTS for induction of synthetic lethality in tumor cells producing 2HG: qHTS for the HT-1080-IDH1KD cell line; Potency, µM (top dose mostly 46.1 µM), inactives show at the top dose activity, negative = toxicity, actives largely listed as cytotoxic; HT-1080 IDH1 knockdown viability, ATP luminescence, 48 h; hit rate 2% among 360,000;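 also: 0% = DMSO wells and -100% = cell-free medium wells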
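CellTiter-Glo luminescence after 48 h compound exposure at 37 degrees C of IDH1-knockdown HT-1080 cells in 5% FBS RPMI. %Activity scaled between DMSO wells and cell-free media wells, with curves fitted and assigned curve classes.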
SW480 rerep = A quantitative high throughput screen for small molecules that induce DNA re-replication in SW480 colon adenocarcinoma cells; Potency, µM (highest dose often 46.1 µM), without a hit: at the highest dose re-replication activation, actives largely listed as activators; SW480 DNA re-replication, Hoechst DNA content imaging, 48 h; hit rate 1.8% among 340,000; also: % of control where 0% means no effect; nearly all actives have a fitted effect of over 55% in size
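Hoechst fluorescence of nuclei (405 nm excitation, 500-530 nm emission) measured by plate-scanning imager after 48 hr compound exposure at 37 C; re-replication scored as increased number of nuclei with elevated intensity.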
KB-3-1 cytotox = qHTS assay for MDR1-selective chemotherapeutics: Primary screen using the parental adenocarcinoma cell KB-3-1; KB-3-1 viability, CellTiter-Glo ATP luminescence, 72 h; Potency, µM (top dose mostly 46.1 µM), most hits filed as cytotoxic; hit rate 1.4% among 400,000; AID 1347075, 2019; also: % is scaled to controls: 0 for no effect and ±100 for the full control effect; nearly all actives have a fitted effect of over 60% in size
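KB-3-1 parental drug-naive adenocarcinoma cells in DMEM/10% FBS, incubated 72 h at 37 C with pin-transferred compounds across a concentration series. Viability by CellTiter-Glo luminescence; concentration-response curves fitted after normalization.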
HT1080-NT tox = qHTS for induction of synthetic lethality in tumor cells producing 2HG: qHTS for the HT-1080-NT fibrosarcoma cell line. Potency, µM (top dose mostly 46.1 µM), for the others: at the top dose activity, negative = less viability, actives largely listed as cytotoxic. hit rate 1.6% among 360,000. HT-1080-NT fibrosarcoma viability, CellTiter-Glo ATP luminescence, 48 h;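 also: NT is the 2HG producing partner of a matched IDH1 knockdown line; 0% = DMSO-treated cells and -100% = media-only wells without cells; nearly all actives have a fitted effect of over 55% in size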
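Toxicity toward the 2HG-producing NT line was scored as %Activity, normalised to DMSO and no-cell wells, from CellTiter-Glo luminescence after 48 hours' treatment.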
* marks the source's active call; other numbers are inactive results; i = inactive; ? = inconclusive; nt = not tested or not shown. Calls follow the shape of the dose curve; as a rule, active = well fitted curve in the direction sought with a large enough effect; inconclusive = small, poorly fitted or top-dose-only effect, or another doubt; inactive = no such curve, though single readings can be large; an effect the other way counts as inactive or inconclusive. Potency is read from the fitted curve at half-maximal effect.

SMILES | KB-V1 MDR tox | MCF10A rerep | HT1080 IDH1KD tx | SW480 rerep | KB-3-1 cytotox | HT1080-NT tox
Cc1ccc(Cc2nc3ccccc3nc2SCC(=O)Nc2ccc3c(c2)OCO3)cc1 | i | nt | nt | nt | i | nt
Cc1nc(Nc2nc(CSc3ccc(Cl)cc3)cc(=O)[nH]2)nc2ccccc12 | i | 12% | 12% | ? | i | 18%
CCc1nn(CC(=O)Nc2c(C)cccc2C)c(=O)c2cc3sccc3n12 | i | nt | nt | nt | i | nt
Cc1ccc(Nc2c(-c3ccc(N4CCOCC4)cc3)nc3ncccn23)cc1C | i | ? | 6% | 23µM* | i | 0%
O=C(NCCCN1CCOCC1)c1ccc(CSc2ccc(Cl)cc2)cc1 | ? | ? | ? | ? | ? | 18µM*
O=C(COC(=O)c1ccccc1)Nc1cccc(S(=O)(=O)NC2=NCCCCC2)c1 | i | 4% | 21% | -1% | i | ?
Cc1ccc(OCCn2nnc3sc4c(c3c2=O)CCC(C)C4)cc1 (stereo not drawn) | i | nt | nt | nt | i | nt
CC(C)c1ccc(NS(=O)(=O)c2ccc3[nH]cc(C(=O)NCC4CCCO4)c(=O)c3c2)cc1 (stereo not drawn) | ? | nt | nt | nt | i | nt
CCCCn1c(=N)c(S(=O)(=O)c2ccc(Br)cc2)cc2c(=O)n3cccc(C)c3nc21 | i | 16% | 15% | ? | i | 8%
N#CC(c1ccccc1)c1ccc([N+](=O)[O-])cc1 (stereo not drawn) | i | nt | 6% | nt | 21µM* | -1%
C=C1c2cc(OC)ccc2NC(=O)N1CC | 7.3µM* | 12% | -2% | 0% | i | 0%
Oc1cc2cc(-c3csc(-c4ccc(F)cc4)n3)cc3c2n1CCC3 | i | nt | nt | nt | ? | nt
Cc1ccc(C(=O)O/N=C(\N)Cc2ccc([N+](=O)[O-])cc2)c(Cl)c1 | i | 18µM* | -2% | ? | ? | -4%
CC(=O)N1CCc2c(sc3c2c(=O)n(-c2ccccc2)c(=O)n3CC(=O)c2ccc(Cl)cc2)C1 | i | nt | nt | nt | i | nt
Cc1cc(=O)[nH]c(N/N=C/c2cccc(Br)c2)n1 | i | 2% | 0% | -11% | i | 0%
CCC1=NN(C(=O)C(=O)NCCc2ccccc2)C(O)(C(F)(F)F)C1 (stereo not drawn) | i | 7% | 18µM* | -12% | i | ?
Oc1c(I)cc(Cl)c2cccnc12 | ? | ? | 12µM* | ? | i | ?
COc1cc(NC(=O)c2ccc([N+](=O)[O-])o2)ccc1NC(=O)c1ccco1 | i | 16% | 19% | ? | ? | 10%
CC(Oc1ccc2c(c1)c1ccnc3c4ccccc4c(=O)n2c13)C(=O)NCCN1CCOCC1 (stereo not drawn) | i | 1.6µM* | -7% | ? | i | -9%
CC1CCCN(c2nc3c(c(=O)[nH]c(=O)n3C)n2CCSc2nc3ccccc3o2)C1 (stereo not drawn) | i | 18% | 0% | -18% | i | 0%
CCOC(=O)c1c(C)n(C)c2ccc(O)c(CN(C)C)c12 | i | ? | -14% | 0% | ? | -17%
COC(=O)CSC1=C(C#N)C(c2ccccc2)CC(=O)N1 (stereo not drawn) | 18µM* | ? | -29% | ? | ? | ?
CCN(CC)S(=O)(=O)c1cc(C(=O)Nc2ccncc2)ccc1Cl | 16µM* | 1% | -22% | -6% | 21µM* | 0%
COc1ccccc1-c1ncn(Cc2cccc(-c3ccccc3)c2)c1-c1ccco1 | 15µM* | nt | ? | nt | ? | ?
CCCn1c(=S)[nH]c2cc(C(=O)N3CCc4ccccc43)ccc2c1=O | 2.3µM* | ? | -11% | -8% | ? | 0%
COc1ccc(C(=O)N2c3ccccc3C=CC2C#N)cc1 (stereo not drawn) | i | ? | -20% | ? | i | -28%
